BLM helicase inh: inhibitors of human Bloom syndrome helicase BLM; Potency, µM (highest dose often 56.1 µM), for the others: at the top dose activity change, negative = inhibition, most hits filed as inhibitors; 350,000 tested, 0.2% active; P54132; recombinant BLM DNA unwinding, fluorescence dequenching;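 note: plate controls were vehicle for no effect and no enzyme for full effect; nearly all actives have a fitted effect of over 35% in size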
WRN helicase inh: inhibitors of human WRN helicase; 360,000 tested, 0.46% active; Q14191; Potency, µM (titrated, usually from 114 µM), for inactives: at the top dose activity change, negative = inhibition, usual class: inhibitors; WRN helicase unwinding, fluorescent forked duplex, kinetic; AID 651768; note: nearly all actives have a fitted effect of over 55% in size
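WRN at 20 nM final was preincubated with compound for 15 min at room temperature; reaction started with 100 nM forked duplex oligonucleotide carrying fluorophore and quencher plus 2 mM ATP (final). Unwinding followed kinetically by red fluorescence (ex 525/em 598 nm).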
RECQ1 inh: blocks DNA unwinding by human RECQ1 | RECQ1 DNA unwinding, red fluorescence kinetic read | Potency, µM (doses to about 57.3 µM), for the others: at the top dose activity, negative = inhibition, usual class: inhibitors | 240,000 tested, 0.54% active | AID 2549;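 note: plate controls were vehicle for no effect and no enzyme for full effect; nearly all actives have a fitted effect of over 30% in size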
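50 nM RECQ1T1 preincubated 15 min with compound in Tris pH 8.0 buffer with MgCl2, DTT, Tween-20 and 2.5 ug/ml poly(dI-dC); started with 200 nM TAMRA/BHQ-2 forked duplex and 2 mM ATP. Unwinding read as fluorescence (525/598 nm), two reads 2 h apart.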
FEN1 inh: inhibitors of human flap endonuclease 1; Recombinant FEN1 flap cleavage, fluorescence, 15 min; Potency, µM (series often up to 114 µM), for the others: top-dose activity change, negative = inhibition, usual class: inhibitors; 390,000 tested, 0.35% active; note: nearly all actives have a fitted effect of over 65% in size
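FEN1 at 10 nM preincubated with compounds 15 min at room temperature, then flap DNA substrate added at 50 nM final. Signal read at 0 and 15 min; concentration-response fitted with four-parameter Hill equation.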
APE1 inh: APE1 (human) endonuclease inhibition | 350,000 tested, 0.35% active | P27695 | recombinant APE1, TAMRA/BHQ-2 abasic DNA cleavage fluorescence | AID 2517 | Potency, µM (doses to about 65.8 µM), without a hit: top-dose activity change, negative = inhibition, usual class: inhibitors;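 note: plate controls were vehicle for no effect and reference inhibitor for full effect; nearly all actives have a fitted effect of over 55% in size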
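Enzyme (0.75 nM final) and test compound are incubated 15 min at room temperature before adding 50 nM quenched THF abasic-site duplex. Cleavage dequenches TAMRA, followed at 525/598 nm over three reads one minute apart.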
An asterisk follows results filed as active; i = inactive; ? = inconclusive; · = no result shown; ! = not active in a repeat; [ ] = another dose, or the depositor's remark. The list is not random: actives were taken first. Their share in the collection is about 0.87%. Calls come from the whole dose curve; as a rule, active = well fitted curve in the direction sought with a large enough effect; inconclusive = small, poorly fitted or top-dose-only effect, or another doubt; inactive = no such curve, though single readings can be large; an effect the other way counts as inactive or inconclusive. Unless noted, % is set by controls: 0 for no effect and ±100 for the full control effect; potency is the fitted concentration of half-maximal effect.

SMILES	BLM helicase inh	WRN helicase inh	RECQ1 inh	FEN1 inh	APE1 inh
Cc1cc(O)c2c(c1O)C(=O)c1c(O)cc(C)c(O)c1C2=O	-1.4%	·	7.8%	·	?
COCCc1nn2c(=O)cc(COC(=O)C(c3ccccc3)c3ccccc3)nc2s1	-1.9%	·	·	-2.7%	·
Cc1cc(=O)cc(C)n1-c1ccc(Br)cc1	0.7%	15.8µM*	i	-4.5%	-11.1%
COc1cc(S(=O)(=O)O)c(C)cc1N=Nc1c(O)ccc2cc(S(=O)(=O)O)ccc12	·	·	·	35.5µM*	·
Cc1cc(O)c2c(c1O)C(=O)[C@]13C(=C2O)C(=O)[C@@H]2[C@@H](O)[C@H]1[C@@H]1[C@H](O)[C@H]3C(=O)C3=C(O)c4c(O)cc(C)c(O)c4C(=O)[C@]312	·	56.2µM*	·	?	9.47µM*
CCN1/C(=C/C=C/c2sc3ccccc3[n+]2CC)Sc2ccccc21	31.6µM*	39.8µM*	·	2.6%	23.8µM*
Nc1c(/C=C2/C=CC(=O)C(O)=C2)c(=O)nc2sc(CC(=O)N3CCOCC3)nn12	·	?	·	25.1µM*	·
Cc1ccc(N=C2NC(=O)S/C2=C\c2ccco2)cc1	22.4µM*	?	-8.5%	-21.8%	2.6%
CCN1CCN(C2=CC3=CC(=C(C#N)C#N)CCC3CC2)CC1 (centres undefined)	?	25.1µM*	-25.1%	-29.0%	3.9%
CCOC(=O)c1c(NC(C)=O)sc2c(O)cccc12	-3.1%	4.1%	-9.6%	3.7%	-0.6%
O=C1CC2(CCCCC2)CC(=O)N1CCc1ccccc1	·	6.9%	·	10.1%	·
CC(C)(C)c1ccc(C(=O)N2CCC(c3nc4ccccc4o3)CC2)cc1	-22.7%	·	·	-1.9%	·
O=c1c2ccccc2sn1-c1cc(S(=O)(=O)N2CCOCC2)ccc1N1CCOCC1	2.8%	?	-13.7%	31.6µM*!	-4.5%
CCS(=O)(=O)C1=NN2C(=N)/C(=C\c3ccc(SCc4ccco4)o3)C(=O)N=C2S1	-11.4%	56.2µM*	?	44.7µM*	?
O=C(CSc1nnc2ccccn12)Nc1ccccc1Cl	·	-6.0%	·	-8.7%	33.9%
CN1C(C(=O)NCC2CC2)CC2Cn3c(nc4cc5ccccc5cc43)C21 (centres undefined)	-4.2%	-0.9%	10.7%	-4.1%	3.98µM*
Cc1ccc(CNC(=O)CCc2c(C)c3cc4c(C)coc4cc3oc2=O)cc1	-5.2%	·	·	-2.8%	·
C=CC(=O)Nc1cccc(Nc2nc(N[C@H]3CC[C@H](N(C)C)CC3)nc3c2ncn3C(C)C)c1	·	?	·	50.1µM*	·
O=C1c2cccc3cccc(c23)C(=O)N1CC1CCN(CC(O)COc2ccc3ccccc3c2)CC1 (centres undefined)	-7.3%	5.5%	?	-8.0%	-3.0%
Cc1c(N)nc([C@H](CC(N)=O)NC[C@H](N)C(N)=O)nc1C(=O)N[C@H](C(=O)N[C@H](C)[C@@H](O)[C@H](C)C(=O)N[C@H](C(=O)NCCc1nc(-c2nc(C(=O)NCCCCN=C(N)N)cs2)cs1)[C@@H](C)O)[C@@H](O[C@@H]1O[C@@H](CO)[C@@H](O)[C@H](O)[C@@H]1O[C@H]1O[C@H](CO)[C@@H](O)[C@H](OC(N)=O)[C@@H]1O)c1cnc[nH]1	·	·	·	·	-1.9%
COc1ccccc1CNC(=O)COC(=O)c1cc2ccccc2o1	·	-9.3%	·	-3.7%	-12.8%
COC1=C/C(=C/c2c(N)n3nc(CC(=O)N4CCCC4)sc3nc2=O)C=CC1=O	-0.2%	-3.7%	·	-18.7%	59.7%
Cn1cc(/C=C/c2cc[n+](C)cc2)c2cc(Cl)ccc21	69.5%	-3.4%[57.1 µM]	·	50.1µM*	-31.1%
COc1cccc(/C=N/Nc2ncnc3c2[nH]c2ccc(C)cc23)c1OC	14.1µM*	?	-7.8%	-21.3%	1.5%
Cc1nnc(NC(=O)c2cc(-c3ccco3)nc3ccccc23)s1	·	·	·	·	-71.5%
SMILES	BLM helicase inh	WRN helicase inh	RECQ1 inh	FEN1 inh	APE1 inh
CCC(C)[C@H](NC(=O)C1CCC(CNC(=O)[C@@H]2CCCN2C(=O)OC(C)(C)C)CC1)C(=O)O (some centres undefined)	-8.9%	0.1%	·	-6.6%	150µM*
Cc1ccccc1NC(=O)c1sc2nc3c(c(-c4ccco4)c2c1N)CCC3	-14.7%	-18.4%	-0.3%	11.4%	11.9%
Oc1cc2c(cc1O)[C@H]1c3ccc(O)c(O)c3OC[C@@]1(O)C2	-3.1%	44.7µM*	-18.4%	35.5µM*	?
O=C(Nc1cccc(Cl)c1)c1ccc2nc(CCc3ccccc3)oc2c1	-3.1%	·	·	-0.5%	·
COc1cccc(CN2CCCN(Cc3ccc(F)cc3)S2(=O)=O)c1	-10.1%	·	·	2.4%	·
Cc1oc2ncn(CC(C)C)c(=O)c2c1C(=O)NCCCN1CCC(C)CC1	-4.8%	·	·	14.3%	·
O=C(N/N=C/c1cc2ccccc2nc1Cl)/C(=C/c1cccs1)NC(=O)c1ccccc1	?	-11.2%	25.1µM*	-10.4%	-7.6%
Nc1nc(Nc2ccccc2)nc(NC2CCCCC2)c1[N+](=O)[O-]	?	79.4µM*	·	-33.9%	-6.8%
O=C1c2c(O)cc(O)cc2O[C@@]12c1c(cc(O)c3c1O[C@H](c1ccc(O)cc1)[C@@H](O)C3)O[C@@H]2c1ccc(O)cc1	-5.7%	-10.1%[11.6 µM]	i	50.1µM*	-2.0%
O=C(Cn1c2ccccc2c(=O)c2ccccc21)N/N=C/c1ccc(N2CCCC2)c([N+](=O)[O-])c1	-20.3%	-8.8%	8.3%	1.1%	-1.7%
O=C(/C=C/c1ccc([N+](=O)[O-])cc1)Nc1cccc(C(=O)Nc2ccccc2C(=O)O)c1	-11.4%	31.6µM*	·	?	?
Cc1ccccc1NC(=S)NC(=O)/C=C/c1ccco1	-8.9%	79.4µM*	·	79.4µM*	-1.7%
O=c1cc(-c2ccc(O)c(O)c2)oc2cc(OC3OC(CO)C(O)C(O)C3O)cc(O)c12 (centres undefined)	-15.6%	·	20µM*	·	?
C/C(=N\Nc1ccc(C(=O)O)cc1)c1ccc(Br)cc1	0.3%	-13.6%	i	1.8%	25.1µM*
Cc1ccc(S(=O)(=O)N2CCN(c3nc(-c4ccncc4)nc4ccccc34)CC2)cc1	·	·	·	-6.8%	·
Cc1cc2cc(C(c3nnnn3Cc3ccccc3)N3CCc4ccccc43)c(=O)[nH]c2cc1C (centres undefined)	-7.3%	-3.5%	-2.7%	-1.3%	-11.3%
COc1ccc2nc(N=Nc3ccc(N(C)C)cc3)sc2c1	-6.0%	-3.4%	i	-4.9%	-4.8%

High-throughput results (PubChem BioAssay)
